Data on seven compounds can be found in PubChem BioAssay (Tox21).

Structures are written as SMILES. Where “and” joins values, the source holds several entries; their conditions need not be identical. Equal values may be shown once. Values without a mark were called inactive. Results filed as inconclusive are left out. Calls of active or inactive are those of the source. Unless noted, calls come from the whole dose curve; as a rule, active = well fitted curve in the direction sought with a large enough effect in the repeat runs; inconclusive = weak or mixed curves; inactive = no such curve, though single readings can be large; an effect the other way counts as inactive or inconclusive.

The nature of experiment [1]: qHTS assay to test for compound auto fluorescence at 535 nm (green) in HEK293 cells (AID 720680).
Experiment [2] can be described thus: qHTS assay to test for compound auto fluorescence at 460 nm (blue) in HEK293 cell free culture (AID 720681). An outline of the steps: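 Test compounds were pinned into cell-free culture medium (DMEM with 10% FBS) and fluorescence was read directly at Ex/Em 405/460 nm. Signals were expressed as fluorescence equivalents of triamterene, with DMSO vehicle as control.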

A short description of experiment [3]: qHTS assay to test for compound auto fluorescence at 535 nm (green) in HEK293 cell free culture (AID 720682). An outline of the steps:
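No cells present: wells hold DMEM supplemented with 10% FBS, into which compound or vehicle is pinned. Green emission is then recorded (485 nm excitation, 535 nm emission) and scaled to fluorescein.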

Experiment [4] in a line: qHTS assay to test for compound auto fluorescence at 590 nm (red) in HEK293 cell free culture (AID 720683). The method, boiled down:
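Tox21 10K library compounds were pinned into cell-free DMEM with 10% FBS and fluorescence was read at excitation 540 nm. Activity is expressed as Rose Bengal sodium equivalency.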

Experiment [5] in a line: qHTS assay to test for compound auto fluorescence at 590 nm (red) in HepG2 cell free culture (AID 720684). The method, boiled down:
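Red fluorescence (540 nm excitation, 590 nm emission) was measured after compound transfer into cell-free MEM supplemented with 10% FBS. Values are equivalencies against Rose Bengal sodium.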

A short description of experiment [6]: qHTS assay to test for compound auto fluorescence at 460 nm (blue) in HepG2 cell free culture (AID 720685). The method, boiled down:
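Compound (23 nL) or DMSO pinned into cell-free MEM with 10% FBS; blue fluorescence read at 405/460 nm excitation/emission, expressed as auto-fluorescence equivalency to triamterene.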

Experiment [7] can be described thus: qHTS assay to test for compound auto fluorescence at 535 nm (green) in HepG2 cell free culture (AID 720686).
The nature of experiment [8]: qHTS assay to test for compound auto fluorescence at 460 nm (blue) in HepG2 cells (AID 720687). An outline of the steps:
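Cells (2,000/well in MEM with 10% FBS) attached overnight at 37 C, then were exposed to compound or DMSO for 1 hr at 37 C, 5% CO2. Fluorescence read at Ex/Em 405/460 nm, expressed as triamterene-equivalent signal.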

Experiment [9] concerns the target Glucocorticoid receptor (Homo sapiens) (UniProt P04150). Put plainly: qHTS assay to identify small molecule agonists of the glucocorticoid receptor (GR) signaling pathway (AID 720691; active = well fitted activation curve with a large enough effect in the signal ratio in the repeat runs, not every such curve was filed as active; the % refers to the signal ratio). The settings on record: GR-bla HeLa, beta-lactamase reporter ratio, 18 h; activation: at 62.4 µM (top of the series). The method, boiled down: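 Agonist mode in a HeLa line carrying a GRE-controlled beta-lactamase reporter. Compounds act for 18 h at 37 C before a 2 h room-temperature FRET substrate step and fluorescence reading.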

Experiment [10] has the same target. Put plainly: qHTS assay to identify small molecule antagonists of the glucocorticoid receptor (GR) signaling pathway (AID 720692; active = well fitted inhibition curve with a large enough effect in the signal ratio in the repeat runs, not every such curve was filed as active; the % refers to the signal ratio; note: potency is the fitted concentration of half-maximal effect). The method, boiled down: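 Cells plated, rested 4 h at 37 C/5% CO2; compounds in DMSO pin-transferred; dexamethasone added to 5 nM final; 18 h at 37 C; B/G FRET substrate added, 2 h room temperature; fluorescence measured.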
Experiment [11] is described as follows: qHTS assay to identify small molecule antagonists of the glucocorticoid receptor (GR) signaling pathway - cell viability counter screen (AID 720693). Note: nearly all actives have a fitted effect of over 55% in size. Note: potency is the fitted concentration of half-maximal effect.
The nature of experiment [12]: qHTS assay for identifying genotoxic compounds that show differential cytotoxicity against isogenic chicken DT40 cell lines with known DNA damage response pathways - Rev3 mutant cell line (AID 743014). Note: nearly all actives have a fitted effect of over 55% in size. Note: potency is the fitted concentration of half-maximal effect.
Experiment [13] can be described thus: qHTS assay for identifying genotoxic compounds that show differential cytotoxicity against isogenic chicken DT40 cell lines with known DNA damage response pathways - Rad54/Ku70 mutant cell line (AID 743015). Note: nearly all actives have a fitted effect of over 60% in size. Note: potency is the fitted concentration of half-maximal effect.
For experiment [14], the target named is Androgen receptor (Homo sapiens) (UniProt P10275). Description: qHTS assay to identify small molecule agonists of the androgen receptor (AR) signaling pathway using the MDA cell line (AID 743040; note: nearly all actives have a fitted effect of over 20% in size). The method, boiled down: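 MDA-kb2 breast carcinoma cells stably carrying an MMTV-driven luciferase reporter (AR- and GR-responsive) were seeded and held 5 h at 37C, 0% CO2, then exposed to compounds in DMSO for 16 h. Luminescence was read 30 min after ONE-Glo addition.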
Androgen receptor (Homo sapiens), sequence (P10275 whole entry, looked up): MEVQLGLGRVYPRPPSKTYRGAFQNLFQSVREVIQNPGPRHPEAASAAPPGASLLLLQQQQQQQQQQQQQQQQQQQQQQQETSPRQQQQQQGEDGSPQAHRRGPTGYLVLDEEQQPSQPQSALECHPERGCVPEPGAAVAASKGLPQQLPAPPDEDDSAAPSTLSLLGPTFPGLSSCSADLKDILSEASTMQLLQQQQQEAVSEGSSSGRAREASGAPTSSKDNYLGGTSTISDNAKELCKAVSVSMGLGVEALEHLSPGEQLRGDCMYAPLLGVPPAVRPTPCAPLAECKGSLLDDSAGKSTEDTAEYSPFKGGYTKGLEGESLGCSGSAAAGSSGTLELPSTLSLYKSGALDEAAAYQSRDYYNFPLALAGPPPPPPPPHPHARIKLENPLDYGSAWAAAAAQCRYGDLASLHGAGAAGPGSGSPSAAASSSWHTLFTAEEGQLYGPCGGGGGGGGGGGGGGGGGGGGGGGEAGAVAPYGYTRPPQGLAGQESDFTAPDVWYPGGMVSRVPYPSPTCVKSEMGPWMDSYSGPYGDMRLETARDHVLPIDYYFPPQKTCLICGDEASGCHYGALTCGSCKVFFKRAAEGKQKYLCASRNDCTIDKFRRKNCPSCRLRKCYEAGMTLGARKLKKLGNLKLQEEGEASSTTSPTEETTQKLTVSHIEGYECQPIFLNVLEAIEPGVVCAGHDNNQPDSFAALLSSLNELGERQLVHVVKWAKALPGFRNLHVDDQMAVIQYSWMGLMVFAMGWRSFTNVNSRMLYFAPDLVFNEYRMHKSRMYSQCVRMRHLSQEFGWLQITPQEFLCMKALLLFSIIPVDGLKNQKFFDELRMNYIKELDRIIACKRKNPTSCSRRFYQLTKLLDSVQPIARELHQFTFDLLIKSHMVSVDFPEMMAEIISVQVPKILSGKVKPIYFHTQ

Experiment [15] is described as follows: qHTS assay to identify small molecule antagonists of the androgen receptor (AR) signaling pathway using the MDA cell line - cell viability counter screen (AID 743041; note: nearly all actives have a fitted effect of over 45% in size). An outline of the steps: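 MDA-kb2 AR-luc human breast carcinoma cells (MMTV-luciferase, AR/GR responsive) were treated with compounds plus R1881 agonist for 16 h at 37 °C. Viability was read as CellTiter-Fluor fluorescence in the same wells as the reporter assay.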

In experiment [16] the target is Androgen receptor (Homo sapiens) (UniProt P10275). Put plainly: qHTS assay to identify small molecule antagonists of the androgen receptor (AR) signaling pathway using the MDA cell line (AID 743042; note: nearly all actives have a fitted effect of over 55% in size; note: potency is the fitted concentration of half-maximal effect). An outline of the steps:
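MDA-kb2 cells (human breast carcinoma, stably carrying an MMTV-luciferase reporter responsive to AR and GR) were plated at 3,000 cells/well and preincubated 5 hr at 37C, then given compound plus R1881 agonist for 16 h. ONE-Glo luminescence was read.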

The nature of experiment [17]: qHTS assay for identifying genotoxic compounds that show differential cytotoxicity against isogenic chicken DT40 cell lines with known DNA damage response pathways - wild type cell line (AID 743012). Note: nearly all actives have a fitted effect of over 60% in size. Note: potency is the fitted concentration of half-maximal effect. The method, boiled down:
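Cells (DT40 wild type, 300/well) are treated with DMSO-dissolved compounds after a ~0.5 h pre-incubation and kept 40 h at 37 C/5% CO2. Viability is then measured by CellTiter-Glo luminescence following 30 min at room temperature.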

Experiment [18] in a line: qHTS assay to identify small molecule antagonists of the androgen receptor (AR) signaling pathway - cell viability counter screen (AID 743033; note: nearly all actives have a fitted effect of over 45% in size; note: potency is the fitted concentration of half-maximal effect).

Glucocorticoid receptor (Homo sapiens), sequence (P04150 whole entry, looked up): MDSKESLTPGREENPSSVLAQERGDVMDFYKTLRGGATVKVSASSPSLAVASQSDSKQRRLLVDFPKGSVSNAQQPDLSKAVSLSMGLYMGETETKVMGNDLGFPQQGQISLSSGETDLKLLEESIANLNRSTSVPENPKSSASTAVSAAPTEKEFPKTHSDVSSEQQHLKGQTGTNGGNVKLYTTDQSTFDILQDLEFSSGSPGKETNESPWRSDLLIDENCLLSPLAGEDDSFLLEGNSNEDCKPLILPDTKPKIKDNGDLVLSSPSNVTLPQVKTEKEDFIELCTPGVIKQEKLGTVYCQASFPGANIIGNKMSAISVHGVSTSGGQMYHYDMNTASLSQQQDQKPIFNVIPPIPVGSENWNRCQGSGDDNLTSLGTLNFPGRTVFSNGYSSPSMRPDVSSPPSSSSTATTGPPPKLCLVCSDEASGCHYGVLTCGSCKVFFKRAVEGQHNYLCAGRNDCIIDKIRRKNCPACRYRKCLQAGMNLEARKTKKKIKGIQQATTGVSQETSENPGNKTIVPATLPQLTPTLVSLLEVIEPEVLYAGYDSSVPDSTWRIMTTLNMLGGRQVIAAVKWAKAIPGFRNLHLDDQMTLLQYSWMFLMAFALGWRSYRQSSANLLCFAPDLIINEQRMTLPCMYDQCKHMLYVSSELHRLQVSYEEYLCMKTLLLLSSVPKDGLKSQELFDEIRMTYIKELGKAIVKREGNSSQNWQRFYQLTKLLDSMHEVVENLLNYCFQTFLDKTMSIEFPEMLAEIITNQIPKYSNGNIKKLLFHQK

With `Cc1ccccc1OP(=O)(Oc1ccccc1C)Oc1ccccc1C`, the call in [1], in [3], in [4], in experiment [5] and in experiment [14] was inactive. For the same compound, the Potency entry in experiment [2], in [6], in experiment [7], in [8], in experiment [9] and in experiment [11] was “inactive” each time. For the same compound, the Potency entry in experiment [15] and in experiment [16] was “inactive” each time. Further, the Potency was 27.6 µM (active) in [10], 54.7 µM (active) in experiment [12] and 30.8 µM (active) in [13].
Regarding `CCNc1nc(NC(C)C(C)C)nc(SC)n1` (centres undefined), the result in experiment [1], in [3], in experiment [4] and in experiment [5] was inactive. In addition, the Potency entry in [2], in experiment [6], in experiment [7], in experiment [8], in [9] and in experiment [10] was “inactive” in each case. Besides, the Potency entry in [11] and in experiment [18] was “inactive” in each case. The Potency is 38.6 µM (active) in experiment [17], 34.4 µM (active) in experiment [12] and 61.1 µM (active) in [13].
On to `ClC1(Cl)C2(Cl)C3(Cl)C4(Cl)C(Cl)(Cl)C5(Cl)C3(Cl)C1(Cl)C5(Cl)C24Cl` (centres undefined), for which the outcome in experiment [1], in experiment [3], in [4], in experiment [5] and in experiment [14] was inactive. The Potency entry in [2], in experiment [6], in experiment [7], in [8], in [9] and in experiment [10] was “inactive” throughout. Moreover, the Potency entry in experiment [11], in experiment [17], in experiment [13], in experiment [18], in [15] and in experiment [16] was “inactive” each time.
As to `[O]=[Cr][O][Cr]=[O]`, the call in [1], in experiment [3], in [4] and in experiment [5] was inactive. For the same compound, the Potency entry in experiment [2], in [6], in experiment [7], in experiment [8], in experiment [9] and in experiment [10] was “inactive” each time. Moreover, the Potency result in [11], in experiment [17], in [12], in experiment [13], in experiment [18] and in experiment [15] was “inactive” each time.
Take `COC(=O)C(C)N(C(=O)c1ccco1)c1c(C)cccc1C` (centres undefined): the compound was classed as inactive in [1], in experiment [3], in experiment [4] and in experiment [5]. Besides, the Potency result in [2], in experiment [6], in experiment [7], in experiment [8], in [9] and in experiment [10] was “inactive” in each case. For the same compound, the Potency entry in [11] and in [18] was “inactive” in each case. In addition, in experiment [12], the Potency is 54.4 µM (active).
As to `O=C1C(Cl)=C(Cl)C(=O)C(Cl)=C1Cl`, the compound was called inactive in experiment [1], in experiment [3], in experiment [4], in [5] and in experiment [14]. In addition, the Potency result in [2], in experiment [6], in experiment [7], in [8] and in experiment [9] was “inactive” throughout. The Potency in experiment [10] is 30.9 µM (active); in experiment [11], 38.9 µM (active); in [17], 13.6 µM (active) and 9.69 µM (active); in experiment [12], 8.6 µM (active) and 6.86 µM (active); in experiment [13] it was 17.2 µM (active) and 8.63 µM (active); in experiment [18], 17.3 µM (active) and 21.9 µM (active). For the same compound, the Potency in [16] is 34.2 µM (active) and 30.6 µM (active).
Take `CSC(C)(C)/C=N/O`: the outcome in experiment [1], in experiment [3], in [4] and in [5] was inactive. The Potency entry in experiment [2], in experiment [6], in [7], in [8], in [9] and in experiment [10] was “inactive” in each case. Further, the Potency result in experiment [11], in [17], in experiment [12], in experiment [13] and in experiment [15] was “inactive” each time.
